Experiment [1] in a line: NCI Yeast Anticancer Drug Screen. Data for the rad50 strain (AID 155).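 Further: 0% = growth of vehicle-only cultures of the same strain.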 Particulars: S. cerevisiae rad50 strain growth inhibition, stronger effect = higher value. The procedure, abridged: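 Yeast carrying a defined DNA repair defect were exposed to test compounds, and growth was compared with vehicle-treated controls to give percent inhibition.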
Experiment [2] can be described thus: NCI Yeast Anticancer Drug Screen. Data for the mec2-1 strain (AID 157). Particulars: S. cerevisiae mec2-1 strain, stronger effect = higher value. In short, it runs like this:
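Compounds were applied to mec2-1 yeast cells. Their growth was then compared with that of vehicle-treated cultures to give growth inhibition.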

Experiment [3] can be described thus: NCI Yeast Anticancer Drug Screen. Data for the sgs1 mgt1 strain (AID 161).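 Further: 0% = growth of cultures given vehicle only.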 The following applies: S. cerevisiae sgs1 mgt1 strain, stronger effect = higher value. In short, it runs like this:
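Percent growth inhibition was derived by comparing compound-exposed mutant yeast with vehicle-exposed cultures. The strain carries alterations in DNA damage repair.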

A short description of experiment [4]: NCI Yeast Anticancer Drug Screen. Data for the cln2 rad14 strain (AID 165).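 Further: 0% = growth equal to vehicle treated cultures.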 Particulars: S. cerevisiae cln2 rad14 strain, stronger effect = higher value. The procedure, abridged:
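Strain: cln2 rad14 yeast, altered in cell cycle control and DNA damage repair. Read-out: growth inhibition vs vehicle.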

Experiment [5] can be described thus: NCI Yeast Anticancer Drug Screen. Data for the bub3 strain (AID 167). The following applies: S. cerevisiae bub3 mutant strain, stronger effect = higher value. The procedure, abridged: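 Compounds were applied to a genetically altered yeast strain carrying a cell-cycle control defect. Growth inhibition was scored against vehicle-treated controls.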
Experiment [6] is described as follows: NCI Yeast Anticancer Drug Screen. Data for the mlh1 rad18 strain (AID 175). Particulars: S. cerevisiae mlh1 rad18 strain growth inhibition, stronger effect = higher value. In short, it runs like this: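 A repair-deficient yeast strain is exposed to test compound, and growth is scored relative to vehicle-treated controls.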
Where [7] appears, read: at 5.0 µM (retest, dose inferred, filed as 0.5).
The mark [8] stands for this setting: at 50.0 µM (retest, dose inferred, filed as 5.0).

The structures appear in SMILES notation. About 79,000 compounds went through this panel and 15% of them were active in at least one assay; those are over-represented in the sample as a whole. A number with no mark means an inactive call. Active and inactive are the calls of the source. No stated cut-off is given here; in the data, active means growth inhibition above about 70%; inactive means the rest.

As to `COC1OCCC[CH]1[Hg][Cl]` (stereo not given), the growth inhibition in experiment [1] (setting [7]) was 98% (active); in experiment [1] (setting [8]), 99% (active); in experiment [1] (at 50.0 µM) it was 99.2% (active); in experiment [2] (setting [7]), 100% (active); in experiment [2] (setting [8]) it was 99% (active); in experiment [2] (at 50.0 µM) it was 99.3% (active). In addition, the growth inhibition was 99% (active) in experiment [3] (setting [7]); 99% (active) in experiment [3] (setting [8]); 99.5% (active) in experiment [3] (at 50.0 µM); 99% (active) in experiment [4] (setting [7]); 99% (active) in experiment [4] (setting [8]); 99.3% (active) in experiment [4] (at 50.0 µM). In addition, the growth inhibition was 99% (active) in experiment [5] (setting [7]); 99% (active) in experiment [5] (setting [8]); 99.5% (active) in experiment [5] (at 50.0 µM); 99% (active) in experiment [6] (setting [7]); 99% (active) in experiment [6] (setting [8]); 99.2% (active) in experiment [6] (at 50.0 µM).

For `Oc1c(I)cc(I)cc1I`, the growth inhibition in experiment [1] (setting [7]) was -6%; in experiment [1] (setting [8]), 91% (active); in experiment [1] (at 50.0 µM), 38%; in experiment [2] (setting [7]), -3%; in experiment [2] (setting [8]), 95% (active); in experiment [2] (at 50.0 µM), 43%. The growth inhibition is -9% in experiment [3] (setting [7]); 53% in experiment [3] (setting [8]); 7.7% in experiment [3] (at 50.0 µM); -4% in experiment [4] (setting [7]); 94% (active) in experiment [4] (setting [8]); -32.6% in experiment [4] (at 50.0 µM). Besides, the growth inhibition in experiment [5] (setting [7]) is -5%; in experiment [5] (setting [8]), 82% (active); in experiment [5] (at 50.0 µM) it was 67.6%; in experiment [6] (setting [7]) it was -3%; in experiment [6] (setting [8]), 92% (active); in experiment [6] (at 50.0 µM), 63.4%.

For the molecule `O=C1C(C(Nc2ccccc2)c2ccccc2)=C([O-])c2ccccc21.O=C1C(C(Nc2ccccc2)c2ccccc2)=C([O-])c2ccccc21.[Ni+2]` (stereo not given), the growth inhibition is 57% in experiment [1] (setting [7]); 81% (active) in experiment [1] (setting [8]); 63.3% in experiment [1] (at 50.0 µM); 33% in experiment [2] (setting [7]); 55% in experiment [2] (setting [8]); 71% (active) in experiment [2] (at 50.0 µM). Also, the growth inhibition is 49% in experiment [3] (setting [7]); 80% (active) in experiment [3] (setting [8]); 36.6% in experiment [3] (at 50.0 µM); 46% in experiment [4] (setting [7]); 46% in experiment [4] (setting [8]); 55.8% in experiment [4] (at 50.0 µM). For the same molecule, the growth inhibition in experiment [5] (setting [7]) is 51%; in experiment [5] (setting [8]) it was 84% (active); in experiment [5] (at 50.0 µM), 73.8% (active); in experiment [6] (setting [7]) it was 39%; in experiment [6] (setting [8]), 81% (active); in experiment [6] (at 50.0 µM), 63.1%.

As to `COC(=O)[C@]1(C)CCC[C@]2(C)[C@H]3CC4OO[C@@]3(CC[C@H]21)[C@H]1O[C@@]41C(C)C`, the growth inhibition is 98% (active) in experiment [1] (setting [7]); 99% (active) in experiment [1] (setting [8]); 92.5% (active) in experiment [1] (at 50.0 µM); 99% (active) in experiment [2] (setting [7]); 99% (active) in experiment [2] (setting [8]); 93.4% (active) in experiment [2] (at 50.0 µM). For the same molecule, the growth inhibition in experiment [3] (setting [7]) is 99% (active); in experiment [3] (setting [8]) it was 100% (active); in experiment [3] (at 50.0 µM), 93.7% (active); in experiment [4] (setting [7]), 92% (active); in experiment [4] (setting [8]), 99% (active); in experiment [4] (at 50.0 µM) it was 92.2% (active). For the same molecule, the growth inhibition is 98% (active) in experiment [5] (setting [7]); 99% (active) in experiment [5] (setting [8]); 91.8% (active) in experiment [5] (at 50.0 µM); 98% (active) in experiment [6] (setting [7]); 99% (active) in experiment [6] (setting [8]); 92.3% (active) in experiment [6] (at 50.0 µM).

Turning to `CC(=O)C(CN(C)Cc1ccccc1)C(c1ccccc1)c1c(O)c2ccccc2oc1=O` (stereo not given), the growth inhibition is 26% in experiment [1] (setting [7]); 26% in experiment [1] (setting [8]); 68.5% in experiment [1] (at 50.0 µM); 1% in experiment [2] (setting [7]); 1% in experiment [2] (setting [8]); 56.2% in experiment [2] (at 50.0 µM). Further, the growth inhibition was 24% in experiment [3] (setting [7]); 24% in experiment [3] (setting [8]); 71.7% (active) in experiment [3] (at 50.0 µM); -9% in experiment [4] (setting [7]); -9% in experiment [4] (setting [8]); 47.5% in experiment [4] (at 50.0 µM). Moreover, the growth inhibition in experiment [5] (setting [7]) was -1%; in experiment [5] (setting [8]) it was -1%; in experiment [5] (at 50.0 µM), 70.7% (active); in experiment [6] (setting [7]), 11%; in experiment [6] (setting [8]) it was 11%; in experiment [6] (at 50.0 µM) it was 76.5% (active).

For `CC(=O)OCC12CCC(C)=CC1OC1C(O)C(OC(C)=O)C2(C)C12CO2` (stereo not given), the growth inhibition in experiment [1] (setting [7]) is 99% (active); in experiment [1] (setting [8]) it was 99% (active); in experiment [1] (at 50.0 µM) it was 92.7% (active); in experiment [2] (setting [7]) it was 98% (active); in experiment [2] (setting [8]) it was 100% (active); in experiment [2] (at 50.0 µM) it was 94.5% (active). In addition, the growth inhibition in experiment [3] (setting [7]) is 98% (active); in experiment [3] (setting [8]) it was 99% (active); in experiment [3] (at 50.0 µM) it was 93.7% (active); in experiment [4] (setting [7]) it was 99% (active); in experiment [4] (setting [8]), 99% (active); in experiment [4] (at 50.0 µM), 92.8% (active). In addition, the growth inhibition in experiment [5] (setting [7]) is 97% (active); in experiment [5] (setting [8]) it was 99% (active); in experiment [5] (at 50.0 µM), 92.8% (active); in experiment [6] (setting [7]) it was 99% (active); in experiment [6] (setting [8]), 99% (active); in experiment [6] (at 50.0 µM), 92.5% (active).

Regarding `O=C1C=CC(=O)C(Cl)=C1`, the growth inhibition was 10% in experiment [1] (setting [7]); 96% (active) in experiment [1] (setting [8]); 92.2% (active) in experiment [1] (at 50.0 µM); 3% in experiment [2] (setting [7]); 73% (active) in experiment [2] (setting [8]); 96% (active) in experiment [2] (at 50.0 µM). In addition, the growth inhibition in experiment [3] (setting [7]) is 10%; in experiment [3] (setting [8]), 98% (active); in experiment [3] (at 50.0 µM) it was 96.2% (active); in experiment [4] (setting [7]), 6%; in experiment [4] (setting [8]), 56%; in experiment [4] (at 50.0 µM), 91.4% (active). For the same molecule, the growth inhibition was 16% in experiment [5] (setting [7]); 97% (active) in experiment [5] (setting [8]); 95% (active) in experiment [5] (at 50.0 µM); 5% in experiment [6] (setting [7]); 98% (active) in experiment [6] (setting [8]); 95.5% (active) in experiment [6] (at 50.0 µM).

As for `O=[As](O)(O)CCc1ccccc1`, the growth inhibition in experiment [1] (setting [7]) was -148%; in experiment [1] (setting [8]) it was -168%; in experiment [1] (at 50.0 µM), 2.3%; in experiment [2] (setting [7]), -50%; in experiment [2] (setting [8]), -54%; in experiment [2] (at 50.0 µM) it was 3.75%. For the same molecule, the growth inhibition in experiment [3] (setting [7]) was -67%; in experiment [3] (setting [8]), -56%; in experiment [3] (at 50.0 µM) it was 8.35%; in experiment [4] (setting [7]), -58%; in experiment [4] (setting [8]), -65%; in experiment [4] (at 50.0 µM), 17.4%. The growth inhibition in experiment [5] (setting [7]) was -67%; in experiment [5] (setting [8]) it was -78%; in experiment [5] (at 50.0 µM) it was -5.95%; in experiment [6] (setting [7]), -146%; in experiment [6] (setting [8]), -115%; in experiment [6] (at 50.0 µM), 5.7%.

For `COc1cc(C2c3cc4c(cc3[C@@H](Nc3ccc([N+](=O)[O-])cc3)C3COC(=O)[C@H]23)OCO4)cc(OC)c1O` (stereo not given in full), the growth inhibition in experiment [1] (setting [7]) was 96% (active); in experiment [1] (setting [8]), 96% (active); in experiment [1] (at 50.0 µM), 84.4% (active); in experiment [2] (setting [7]) it was 97% (active); in experiment [2] (setting [8]), 97% (active); in experiment [2] (at 50.0 µM) it was 91% (active). In addition, the growth inhibition in experiment [3] (setting [7]) was 49%; in experiment [3] (setting [8]), 98% (active); in experiment [3] (at 50.0 µM), 87.7% (active); in experiment [4] (setting [7]), 22%; in experiment [4] (setting [8]), 97% (active); in experiment [4] (at 50.0 µM), 86.6% (active). In addition, the growth inhibition in experiment [5] (setting [7]) was 54%; in experiment [5] (setting [8]) it was 98% (active); in experiment [5] (at 50.0 µM) it was 87.2% (active); in experiment [6] (setting [7]), 95% (active); in experiment [6] (setting [8]) it was 96% (active); in experiment [6] (at 50.0 µM), 88.5% (active).

With `COc1cc(/C=C/[N+](=O)[O-])cc(Br)c1OC`, the growth inhibition in experiment [1] (setting [7]) is 86% (active); in experiment [1] (setting [8]) it was 98% (active); in experiment [1] (at 50.0 µM), 90.6% (active); in experiment [2] (setting [7]) it was 79% (active); in experiment [2] (setting [8]), 99% (active); in experiment [2] (at 50.0 µM) it was 92.3% (active). Also, the growth inhibition is 83% (active) in experiment [3] (setting [7]); 98% (active) in experiment [3] (setting [8]); 92.5% (active) in experiment [3] (at 50.0 µM); 55% in experiment [4] (setting [7]); 97% (active) in experiment [4] (setting [8]); 90.2% (active) in experiment [4] (at 50.0 µM). The growth inhibition in experiment [5] (setting [7]) was 97% (active); in experiment [5] (setting [8]), 98% (active); in experiment [5] (at 50.0 µM) it was 91.5% (active); in experiment [6] (setting [7]) it was 89% (active); in experiment [6] (setting [8]), 98% (active); in experiment [6] (at 50.0 µM), 91.7% (active).

Values taken from PubChem BioAssay (NCI).
